Experimental data taken from PubChem BioAssay (Tox21).
Results filed as inconclusive are left out. Active and inactive are the calls of the source. Unless noted, calls follow the shape of the dose curve; as a rule, active = well fitted curve in the direction sought with a large enough effect in the repeat runs; inconclusive = weak or mixed curves; inactive = no such curve, though single readings can be large; an effect the other way counts as inactive or inconclusive.

Tests used:
[1] = qHTS assay to identify small molecule agonists of the vitamin D receptor (VDR) signaling pathway - cell viability counter screen (AID 743224); also: series mostly up to about 63 µM; % is scaled to controls: 0 for no effect and ±100 for the full control effect; nearly all actives have a fitted effect of over 50% in size
Outline: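 Counter screen for cytotoxicity: VDR-bla cells at 2,000 cells/well, 16 h compound exposure, then CellTiter-Glo luminescence after the beta-lactamase measurement.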

[2] = qHTS assay to identify small molecule antagonists of the vitamin D receptor (VDR) signaling pathway - cell viability counter screen (AID 743225); also: % is scaled to controls: 0 for no effect and ±100 for the full control effect; nearly all actives have a fitted effect of over 50% in size
Outline: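 Cytotoxicity toward the VDR-bla HEK 293T line was scored by ATP-based CellTiter-Glo luminescence, read in the wells already used for the beta-lactamase readout after 16 h compound treatment under 3 nM 1-alpha,25-dihydroxyvitamin D3 stimulation.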

[3] = qHTS assay to identify small molecule agonists of the NFkB signaling pathway (AID 1159509; active = well fitted curve in the direction sought with a large enough effect in the signal ratio in the repeat runs, not every such curve was filed as active; the % refers to the signal ratio; also: series mostly up to about 61 µM; % is scaled to controls: 0 for no effect and ±100 for the full control effect)
Outline: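 Beta-lactamase reporter assay run in quantitative high-throughput format on an NF-kB-responsive ME-180 line, with 5 hr compound treatment and a FRET-based blue/green fluorescence readout.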

[4] = qHTS assay to identify small molecule agonists of the NFkB signaling pathway - cell viability counter screen (AID 1159515; calls by dose curve; also: series mostly up to about 61 µM; % is scaled to controls: 0 for no effect and ±100 for the full control effect; nearly all actives have a fitted effect of over 55% in size)
Outline: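 Counter screen run alongside the NFkB-bla agonist assay: ME-180 reporter cells exposed to compounds for 5 hr, then lysed with CellTiter-Glo in the same wells. Luminescence, read after 30 min, reflects viable cells.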

[5] = qHTS assay to identify small molecule agonists of the endoplasmic reticulum stress response signaling pathway (AID 1159516; active = well fitted activation curve with a large enough effect in the signal ratio in the repeat runs, not every such curve was filed as active; the % refers to the signal ratio; also: % is scaled to controls: 0 for no effect and ±100 for the full control effect)
Outline: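 For this screen, HeLa cells stably carrying beta-lactamase under the ER stress response element received test compounds, positive controls or DMSO for 5 hr at 37 C; B/G FRET substrate was then added and dual-wavelength emission recorded.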

[6] = qHTS assay to identify small molecule agonists of the endoplasmic reticulum stress response signaling pathway - cell viability counter screen (AID 1159517; calls by dose curve; also: series mostly up to about 61 µM; % is scaled to controls: 0 for no effect and ±100 for the full control effect; nearly all actives have a fitted effect of over 50% in size)
Outline: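 Cytotoxicity of test compounds toward ESRE-bla HeLa cells was assessed after 5 hr exposure. The luminescent CellTiter-Glo signal was measured 30 min after reagent addition.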

[7] = qHTS assay to identify small molecule antagonists of the retinoid-related orphan receptor gamma (ROR-gamma) signaling pathway - cell viability counter screen (AID 1159520); also: % is scaled to controls: 0 for no effect and ±100 for the full control effect; nearly all actives have a fitted effect of over 50% in size
Outline: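 Tet-on ROR gamma CHO cells (1,000/well) were plated 4 hr, given compounds in DMSO for 2 hr at 37 C, then induced with 1 uM final doxycycline for 16 hr. Viability was read as ATP by CellTiter-Glo luminescence after 30 min.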

[8] = biological target: Nuclear receptor ROR-gamma (Homo sapiens) (UniProt P51449); test: qHTS assay to identify small molecule antagonists of the retinoid-related orphan receptor gamma (ROR-gamma) signaling pathway (AID 1159521)
Outline: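 Readout: ONE-Glo luciferase luminescence, 30 min at room temperature. System: Tet-on RORγ CHO, RORE-LUC. Sequence: compound 2 h, doxycycline 1 uM final, 16 h at 37 C.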

[9] = qHTS assay to identify small molecule agonists of the AP-1 signaling pathway - cell viability counter screen (AID 1159525; calls by dose curve; also: nearly all actives have a fitted effect of over 55% in size)
Outline: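 Each titration point was normalised to DMSO and tetra n-octyl ammonium bromide controls. The read was Cell Titer Glo luminescence after 30 min at RT, following 5 h compound exposure of ME-180 AP-1-bla cells at 37 °C.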

[10] = qHTS assay to identify small molecule agonists of the AP-1 signaling pathway (AID 1159526; calls by dose curve; also: % is scaled to controls: 0 for no effect and ±100 for the full control effect)
[11] = biological target: Retinoic acid receptor RXR-alpha (Homo sapiens) (UniProt P19793); test: qHTS assay to identify small molecule agonists of the RXR signaling pathway (AID 1159527; calls by dose curve; also: % is scaled to controls: 0 for no effect and ±100 for the full control effect; nearly all actives have a fitted effect of over 35% in size)
Retinoic acid receptor RXR-alpha (Homo sapiens), sequence (P19793 whole entry, looked up): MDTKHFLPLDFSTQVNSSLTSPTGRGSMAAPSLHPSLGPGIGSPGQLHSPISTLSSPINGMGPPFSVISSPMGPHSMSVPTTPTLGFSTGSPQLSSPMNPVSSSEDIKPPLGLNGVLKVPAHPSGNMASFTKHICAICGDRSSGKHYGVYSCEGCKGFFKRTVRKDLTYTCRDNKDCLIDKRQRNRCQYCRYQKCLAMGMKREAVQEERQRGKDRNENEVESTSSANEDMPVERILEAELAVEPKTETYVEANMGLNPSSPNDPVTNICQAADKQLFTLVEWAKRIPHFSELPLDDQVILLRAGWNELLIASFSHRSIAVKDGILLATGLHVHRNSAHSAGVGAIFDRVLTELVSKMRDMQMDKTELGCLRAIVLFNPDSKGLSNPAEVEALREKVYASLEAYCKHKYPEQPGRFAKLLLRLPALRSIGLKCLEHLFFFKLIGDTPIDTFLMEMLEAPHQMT
Outline: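 Reporter activation is measured as beta-lactamase activity via FRET substrate cleavage (emission 460/530 nm) in HEK 293T cells expressing an RXR-alpha-driven bla construct, following 16 hr compound exposure at 37 C.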

[12] = qHTS assay to identify small molecule agonists of the RXR signaling pathway - cell viability counter screen (AID 1159529)
Outline: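 Tox21 10K compounds were tested for cytotoxicity against GeneBLAzer RXR-alpha HEK 293T cells grown in 2% charcoal-stripped FBS. Exposure lasted 16 hr at 37 C, 5% CO2; viability read by CellTiter-Glo luminescence.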

[13] = qHTS assay to identify small molecule antagonists of the retinoid acid receptor (RAR) signaling pathway - cell viability counter screen (AID 1159551); also: % is scaled to controls: 0 for no effect and ±100 for the full control effect; nearly all actives have a fitted effect of over 35% in size
Outline: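 Measured by luminescent ATP detection, viability reflects C3RL4 cells treated 6 h at 37 C with test chemicals in the presence of 1 uM (final) retinol.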

[14] = qHTS assay to identify small molecule antagonists of the estrogen related receptor (ERR) signaling pathway - cell viability counter screen (AID 1224818); also: series mostly up to about 46 µM; % is scaled to controls: 0 for no effect and ±100 for the full control effect
Outline: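 Compounds dissolved in DMSO were applied to ERR cells seeded at 2,000 per well 6 h earlier. Cell viability followed 17.5 h later via 30-min CellTiter-Fluor fluorescence.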

[15] = qHTS assay to identify small molecule antagonists of the estrogen related receptor signaling pathway with the pleiotropic PPARgamma coactivator (PGC) cell viability counter screen (AID 1224822)
Outline: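 Counter screen for cell viability: PGC/ERR cells, 6 h pre-incubation after plating, 17.5 h compound exposure at 37 C, fluorescence from CellTiter-Fluor after 30 min.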

[16] = qHTS assay to identify small molecule agonists of the retinoic acid receptor (RAR) signaling pathway (AID 1159553); also: % is scaled to controls: 0 for no effect and ±100 for the full control effect
Outline: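 6 hr compound exposure (DMSO vehicle) of overnight-plated C3RL4 RARE-luc cells at 37 C; luminescence quantified after 30 min RT with luciferase reagent.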

Cc1ncsc1CCCl
inactive: Potency [1] | outcome [2] | outcome [3] | outcome [4] | outcome [5] | Potency [6] | Potency [7] | Potency [8] | Potency [9] | outcome [10] | Potency [11] | Potency [12] | Potency [13] | outcome [14] | outcome [15]

CCCSC(=O)N(CCC)CCC
inactive: Potency [1] | outcome [2] | outcome [3] | outcome [4] | outcome [5] | Potency [6] | Potency [7] | Potency [8] | Potency [9] | outcome [10] | Potency [11] | Potency [12] | Potency [13]

O=[N+]([O-])c1cc(Cl)c(Cl)c(Cl)c1
inactive: Potency [1] | outcome [3] | outcome [4] | outcome [5] | Potency [6] | Potency [7] | Potency [8] | Potency [9] | outcome [10] | Potency [11] | Potency [12] | Potency [13]

CCCCC(=O)Cl
inactive: Potency [1] | outcome [2] | outcome [3] | outcome [4] | outcome [5] | Potency [6] | Potency [7] | Potency [8] | Potency [9] | outcome [10] | Potency [11] | Potency [12] | Potency [13]

O=C(NCO)NCO
inactive: Potency [1] | outcome [2] | outcome [3] | outcome [4] | outcome [5] | Potency [6] | Potency [7] | Potency [8] | Potency [9] | outcome [10] | Potency [11] | Potency [12] | Potency [13]

COc1ncc(F)c2nc(S(=O)(=O)Nc3c(F)cccc3F)nn12
inactive: Potency [1] | outcome [2] | outcome [3] | outcome [4] | outcome [5] | Potency [6] | Potency [7] | Potency [8] | Potency [9] | outcome [10] | Potency [11] | Potency [12] | Potency [13]

CCC(C)(C)c1cc(-n2nc3ccccc3n2)c(O)c(C(C)(C)CC)c1
inactive: Potency [1] | outcome [2] | outcome [3] | outcome [4] | outcome [5] | Potency [6] | Potency [7] | Potency [8] | Potency [9] | outcome [10] | Potency [11] | Potency [12] | Potency [13] | Potency [16]

O=C(CCN1CC1)OCC(CO)(COC(=O)CCN1CC1)COC(=O)CCN1CC1
inactive: Potency [1] | outcome [2] | outcome [3] | outcome [4] | outcome [5] | Potency [6] | Potency [7] | Potency [8] | Potency [9] | outcome [10] | Potency [11] | Potency [12] | Potency [13]

CC(=O)C(Cl)Cl
inactive: Potency [1] | outcome [2] | outcome [3] | outcome [4] | outcome [5] | Potency [6] | Potency [7] | Potency [8] | Potency [9] | outcome [10] | Potency [11] | Potency [12] | Potency [13]

CC(C)CC(N(C)C)C1(c2ccc(Cl)cc2)CCC1 (configuration not stated)
inactive: Potency [1] | outcome [2] | outcome [3] | outcome [4] | outcome [5] | Potency [6] | Potency [7] | Potency [8] | Potency [9] | outcome [10] | Potency [11] | Potency [12] | Potency [13]

CC1=C(C(=O)O)N2C(=O)[C@@H](N)[C@H]2SC1
inactive: Potency [1] | outcome [3] | outcome [4] | outcome [5] | Potency [6] | activity, negative = cytotoxicity [7] 0.102% [at 19 µM] | activity change, negative = inhibition [8] 27.3% [at 19 µM] | viability change, negative = cytotoxic [9] 19.2% [at 15.8 µM] | activation [10] -1.04% [at 15.8 µM] | activation [11] 0.217% [at 15.8 µM] | activity change, negative = cytotoxicity [12] 1.45% [at 15.8 µM] | activity change, negative = cytotoxicity [13] -0.0172% [at 19 µM]

N#CCCC#N
inactive: Potency [1] | outcome [3] | outcome [4] | outcome [5] | Potency [6] | Potency [7] | Potency [8] | Potency [9] | outcome [10] | Potency [11] | Potency [12] | Potency [13]

CCN(Cc1ccc(Cl)nc1)/C(=C/[N+](=O)[O-])NC
inactive: Potency [1] | outcome [2] | outcome [3] | outcome [4] | outcome [5] | Potency [6] | Potency [7] | Potency [8] | Potency [9] | outcome [10] | Potency [11] | Potency [12] | Potency [13]

Cc1coc2c1CCC(C)C2 (configuration not stated)
inactive: Potency [1] | outcome [2] | outcome [3] | outcome [4] | outcome [5] | Potency [6] | Potency [7] | Potency [8] | Potency [9] | outcome [10] | Potency [11] | Potency [12] | Potency [13]

COc1cc(OC)nc(NC(=O)NS(=O)(=O)c2ncccc2C(=O)N(C)C)n1
inactive: Potency [1] | outcome [2] | outcome [3] | outcome [4] | outcome [5] | Potency [6] | Potency [7] | Potency [8] | Potency [9] | outcome [10] | Potency [11] | Potency [12] | Potency [13]

CC(N)=S
inactive: Potency [1] | outcome [3] | outcome [4] | outcome [5] | Potency [6] | Potency [7] | Potency [8] | Potency [9] | outcome [10] | Potency [11] | Potency [12] | Potency [13]

COP(=S)(OC)Oc1ccc(S(N)(=O)=O)cc1
inactive: Potency [1] | outcome [2] | outcome [3] | outcome [4] | outcome [5] | Potency [6] | Potency [7] | Potency [8] | Potency [9] | outcome [10] | Potency [11] | Potency [12] | Potency [13]

CC(C)NCC(O)c1ccc(N)c(C#N)c1 (configuration not stated)
inactive: Potency [1] | outcome [2] | outcome [3] | outcome [4] | outcome [5] | Potency [6] | Potency [7] | Potency [8] | Potency [9] | outcome [10] | Potency [11] | Potency [12] | Potency [13]

CC(C(=O)c1ccccc1)N(C)C (configuration not stated)
inactive: Potency [1] | outcome [3] | outcome [4] | outcome [5] | Potency [6] | Potency [7] | Potency [8] | Potency [9] | outcome [10] | Potency [11] | Potency [12] | Potency [13]

O=C(CCCN1CCC(n2c(=O)[nH]c3ccccc32)CC1)c1ccc(F)cc1
inactive: Potency [1] | outcome [3] | outcome [4] | outcome [5] | Potency [6] | Potency [7] | Potency [8] | Potency [9] | outcome [10] | Potency [11] | Potency [12] | Potency [13]
